Drawing on PubChem BioAssay, this text covers composite z-score and z-score for 23 molecules.

For test [1], the system named is XIP peptide (Xip251-270) binding. Briefly: small-molecule binders of XIP peptide, primary screen, biochemical, small-molecule microarray, fluorescence 635/667 nm, 0.1 µg/mL protein (AID 1182). The conditions noted are these: fluorescent protein binding, 635 nm, higher = more signal, called active from +8 up or from −8 down.
In test [2] the test system is XIP peptide (Xip251-270). Briefly: small-molecule binders of XIP peptide, primary screen, biochemical, small-molecule microarray, fluorescence 635/667 nm, 0.5 µg/mL protein (AID 1183). The conditions noted are these: small-molecule microarray binding, fluorescence 635 nm; higher = more signal.
Test [3] in a line: Plasmodium falciparum growth inhibition, primary screen, strain 3D7, DAPI fluorescence, 100 nL (AID 1184).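 Further: parasites grown inside human red blood cells in medium with human serum.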 The conditions noted are these: P. falciparum 3D7 growth, 3 d, higher = more signal.
The target in test [4] is Homeobox protein Hox-A13 (Mus musculus) (UniProt Q62424). Kind of test: inhibitors of HoxA13-DNA binding, primary screen, biochemical, fluorescence polarization, labeled oligonucleotide (AID 1185). The conditions noted are these: 15 min, higher = more signal, called active from +8 up or from −8 down. In general terms: Polarisation of emitted light reports the rotation of a fluorescent probe.
Homeobox protein Hox-A13 (Mus musculus), sequence (Q62424 whole entry, looked up): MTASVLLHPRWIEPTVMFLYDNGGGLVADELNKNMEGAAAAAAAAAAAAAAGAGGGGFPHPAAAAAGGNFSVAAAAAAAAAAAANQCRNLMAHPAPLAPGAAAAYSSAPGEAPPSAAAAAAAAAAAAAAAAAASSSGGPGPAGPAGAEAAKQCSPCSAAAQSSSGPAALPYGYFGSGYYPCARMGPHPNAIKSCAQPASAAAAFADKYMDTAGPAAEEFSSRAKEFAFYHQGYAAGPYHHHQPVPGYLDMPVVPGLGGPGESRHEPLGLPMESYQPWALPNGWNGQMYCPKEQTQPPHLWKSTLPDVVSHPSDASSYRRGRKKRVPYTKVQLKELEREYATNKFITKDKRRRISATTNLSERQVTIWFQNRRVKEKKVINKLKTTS

Calls of active or inactive are those of the source.

For the molecule `O=C1C2=CC[C@H]3C(=O)N(C[C@@H]4CCCO4)C(=O)[C@H]3[C@H]2[C@H](O)[C@@H]2O[C@H]12`, the composite z-score in test [1] is -0.14 (inactive); in test [2] it was 0.39. For the same molecule, the z-score was -0.434 in test [3] and -3.47 (inactive) in test [4].

As for `CCc1cc2c(nc1CC)CCN(CCC(C)=NOC[C@@H](C)[C@H](OCc1ccccc1)C(C)C)C2`, the figures for the composite z-score in test [1] and in test [2] were -0.259 (inactive) and -0.125, respectively. Further, the z-score in test [3] is 0.23; in test [4], -3.53 (inactive).

As to `C#CCCCON=C1C[C@@H](O)[C@@H](O)[C@@H]2[C@@H]3C(=O)N(CC)C(=O)[C@@H]3CC[C@H]12`, the composite z-score in test [1] is 0.835 (inactive); in test [2], -0.423. In addition, the z-score in test [3] was -0.263; in test [4], 0.0042 (inactive).

Consider `COc1ccc(O[C@H]2C=C[C@@H](c3ccccc3)O[C@@H]2COC(=O)NCc2cccc3ccccc23)cc1`, for which the composite z-score in test [1] was -0.318 (inactive); in test [2], 0.143. Besides, the z-score in test [3] is -0.806; in test [4], 1.25 (inactive).

Take `CC(C)(C)N1C(=O)[C@H]2[C@H]3[C@H](O)[C@H](O)CC(=NOC[C@@H](O)COCc4ccco4)[C@H]3CC[C@H]2C1=O`: the values for the composite z-score in test [1] and in test [2] were 0.0133 (inactive) and 0.72, respectively. For the same molecule, the z-score in test [3] is -0.62; in test [4], 0.976 (inactive).

On to `CC(C)=NO[C@H](C)c1cn([C@@H]2COC[C@H]2O)nn1`, for which the composite z-score was 0.496 (inactive) in test [1] and 0.0358 in test [2]. For the same molecule, the values for the z-score in test [3] and in test [4] were 0.672 and 0.141 (inactive), respectively.

On to `CCOC(=O)CCN1C(=O)[C@H]2[C@H]3[C@H](O)[C@H](O)CC(=NOCC(C)C)[C@@H]3CC[C@H]2C1=O`, for which the composite z-score in test [1] is -0.0503 (inactive); in test [2], 0.203. The values for the z-score in test [3] and in test [4] were -0.379 and -3.95 (inactive), respectively.

For `CO[C@H]1COC(=O)CCC[C@H](C)[C@H](OC)COC(=O)CC=C[C@@H]1C`, the values for the composite z-score in test [1] and in test [2] were 0.239 (inactive) and 0.0648, respectively. Besides, the figures for the z-score in test [3] and in test [4] were -0.116 and -0.695 (inactive), respectively.

With `CCN1C(=O)[C@H]2[C@H]3[C@H](O)[C@H](O)CC(=NOC(C)CN4CCCc5nc(C)c(C)cc54)[C@@H]3CC[C@H]2C1=O` (some centres not stated), the composite z-score in test [1] is 0.302 (inactive); in test [2], 0.148. The z-score was 0.393 in test [3] and -10.2 (active) in test [4].

As for `C[C@H]1CC[C@H]2C(=O)O[C@H](CO)CN2[C@@H]1c1ccc(Br)cc1`, the composite z-score is -0.0442 (inactive) in test [1] and -0.127 in test [2]. In addition, the z-score in test [3] is 0.389; in test [4], -3.98 (inactive).

In the case of `CO[C@@H]1C=CCC(=O)N[C@@H](C)C(=O)OC[C@@H](OC)[C@H](C)C=CCC(=O)OC[C@H]1C`, the values for the composite z-score in test [1] and in test [2] were 0.551 (inactive) and 0.744, respectively. For the same molecule, the results for the z-score in test [3] and in test [4] were -0.523 and -0.0745 (inactive), respectively.

For the molecule `CC(=O)OC[C@H]1O[C@H](C#CCCc2ccccc2)C=C[C@@H]1OC(C)=O`, the composite z-score in test [1] is 0.22 (inactive); in test [2], 0.758. In addition, the results for the z-score in test [3] and in test [4] were 0.972 and -4.7 (inactive), respectively.

For `O=C1C=C[C@@H](O)[C@@H]2[C@@H]3C(=O)N(C4CCCCC4)C(=O)[C@@H]3CC[C@@H]12`, the figures for the composite z-score in test [1] and in test [2] were 0.386 (inactive) and 0.178, respectively. Also, the z-score is 0.307 in test [3] and -0.431 (inactive) in test [4].

On to `CC(C)=CCCC(C)=CCON=C1C[C@@H](O)[C@@H](O)[C@@H]2[C@@H]3C(=O)N([C@@H](C)c4ccccc4)C(=O)[C@@H]3CC[C@@H]12`, for which the values for the composite z-score in test [1] and in test [2] were 0.0439 (inactive) and 0.242, respectively. In addition, the z-score in test [3] is -0.81; in test [4] it was -1.3 (inactive).

Regarding `C#CCCCON=C1C[C@@H](O)[C@@H](O)[C@@H]2[C@@H]3C(=O)N([C@@H](C)c4ccccc4)C(=O)[C@@H]3CC[C@@H]12`, the composite z-score in test [1] is -0.406 (inactive); in test [2], -0.125. The z-score is -0.913 in test [3] and -2.28 (inactive) in test [4].

For the molecule `CCOC(=O)NN=C1C[C@@H](O)[C@@H](O)[C@@H]2[C@@H]3C(=O)N(CC)C(=O)[C@@H]3CC[C@H]12`, the composite z-score in test [1] is 0.124 (inactive); in test [2], -0.379. For the same molecule, the figures for the z-score in test [3] and in test [4] were 0.613 and 0.368 (inactive), respectively.

Consider `C[C@H]1CC[C@@H](C(=O)O)N[C@@H]1c1ccc(C#Cc2ccccc2)cc1`, for which the composite z-score in test [1] was -0.125 (inactive); in test [2], 0.601. The z-score was -1.61 in test [3] and -2.16 (inactive) in test [4].

On to `COC(=O)[C@H](C)NC(=O)CCC1CC(OC(=O)NCc2ccc3c(c2)OCO3)CC2(CCCC(COC(=O)NCCCN3CCCC3=O)O2)O1` (some centres not stated), for which the composite z-score is 0.045 (inactive) in test [1] and 0.612 in test [2]. In addition, the z-score is -1.84 in test [3] and -5.61 (inactive) in test [4].

`COC(=O)[C@H](C)NC(=O)CCC1CC(OC(=O)NCc2cccc3ccccc23)CC2(CCCC(COC(=O)NCCCN3CCCC3=O)O2)O1` (some centres not stated): the composite z-score in test [1] is 1.17 (inactive); in test [2] it was 0.582. Further, the z-score in test [3] is -0.529; in test [4], -3.27 (inactive).

In the case of `O=C1C2=CC[C@H]3C(=O)N(C4CCCCC4)C(=O)[C@H]3[C@H]2[C@H](O)[C@@H]2O[C@H]12`, the composite z-score in test [1] was 0.381 (inactive); in test [2], -0.274. Further, the z-score in test [3] is -1.98; in test [4] it was -5.22 (inactive).

In the case of `COC(=O)CC=C[C@@H](C)[C@@H](C=NOC[C@@H](O)COCc1ccco1)OC`, the figures for the composite z-score in test [1] and in test [2] were 0.146 (inactive) and 0.338, respectively. In addition, the values for the z-score in test [3] and in test [4] were 0.715 and -0.341 (inactive), respectively.

`CON(C)C(=O)c1nnc2c(n1)[nH]c1ccccc12`: the composite z-score in test [1] was -0.132 (inactive); in test [2] it was 0.755. Also, the z-score is 0.763 in test [3] and 0.447 (inactive) in test [4].

Take `COC(=O)[C@H](C)NC(=O)CCC1CC(OC(=O)NCc2cccc3ccccc23)CC2(CCCC(COC(=O)NCCc3ccccc3OC)O2)O1` (some centres not stated): the figures for the composite z-score in test [1] and in test [2] were -0.0645 (inactive) and 0.384, respectively. Besides, the z-score in test [3] was -1.47; in test [4], -4.27 (inactive).
